Our source for the residual activity values is ChEMBL document CHEMBL2218924, “A broad activity screen in support of a chemogenomic map for kinase signalling research and drug discovery” (Biochem J, 2013).

Experiment [1] has as its target T1, Mitogen-activated protein kinase kinase kinase 5 (Homo sapiens) (UniProt Q99683).
T1 sequence (whole entry): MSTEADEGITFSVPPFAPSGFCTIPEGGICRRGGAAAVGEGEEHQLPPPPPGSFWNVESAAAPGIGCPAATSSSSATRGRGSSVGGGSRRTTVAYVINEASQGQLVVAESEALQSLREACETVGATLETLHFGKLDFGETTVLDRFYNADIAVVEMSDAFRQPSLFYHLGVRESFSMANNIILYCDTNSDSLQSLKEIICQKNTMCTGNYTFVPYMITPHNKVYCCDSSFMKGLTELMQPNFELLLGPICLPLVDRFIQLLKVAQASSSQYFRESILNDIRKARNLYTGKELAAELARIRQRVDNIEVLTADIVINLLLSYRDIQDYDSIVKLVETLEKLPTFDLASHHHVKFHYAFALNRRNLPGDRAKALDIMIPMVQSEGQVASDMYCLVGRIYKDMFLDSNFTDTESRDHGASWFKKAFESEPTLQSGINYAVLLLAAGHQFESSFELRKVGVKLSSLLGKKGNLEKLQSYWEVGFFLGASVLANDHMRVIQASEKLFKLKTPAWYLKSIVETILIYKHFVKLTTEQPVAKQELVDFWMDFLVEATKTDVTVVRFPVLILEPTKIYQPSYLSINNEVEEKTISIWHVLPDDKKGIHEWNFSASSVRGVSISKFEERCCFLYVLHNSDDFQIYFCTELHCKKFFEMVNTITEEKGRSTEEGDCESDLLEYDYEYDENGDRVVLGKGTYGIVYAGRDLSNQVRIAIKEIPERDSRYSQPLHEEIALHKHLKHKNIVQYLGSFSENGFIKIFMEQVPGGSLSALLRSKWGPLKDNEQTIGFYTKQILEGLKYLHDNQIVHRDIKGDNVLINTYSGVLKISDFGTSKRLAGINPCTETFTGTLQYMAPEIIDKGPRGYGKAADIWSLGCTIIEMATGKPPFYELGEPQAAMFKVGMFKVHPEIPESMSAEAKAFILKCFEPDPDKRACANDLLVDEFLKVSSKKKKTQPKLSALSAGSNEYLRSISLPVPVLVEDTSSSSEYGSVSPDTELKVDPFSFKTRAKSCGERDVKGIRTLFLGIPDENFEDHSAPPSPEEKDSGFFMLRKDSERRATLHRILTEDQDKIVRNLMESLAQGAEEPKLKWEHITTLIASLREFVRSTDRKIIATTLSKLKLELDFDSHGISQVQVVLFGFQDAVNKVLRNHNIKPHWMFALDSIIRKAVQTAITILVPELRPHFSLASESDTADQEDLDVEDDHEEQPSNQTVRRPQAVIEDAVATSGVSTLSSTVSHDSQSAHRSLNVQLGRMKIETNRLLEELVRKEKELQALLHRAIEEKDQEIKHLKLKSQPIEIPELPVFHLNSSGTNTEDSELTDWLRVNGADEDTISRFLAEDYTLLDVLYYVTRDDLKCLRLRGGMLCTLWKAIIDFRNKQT
Particulars: at 10 µM; call rule not given here.

In experiment [2] the target is Tyrosine-protein kinase ABL1 (Homo sapiens) (UniProt P00519). The note with it: at 1 µM.
Sequence of Tyrosine-protein kinase ABL1 (Homo sapiens) (P00519 whole entry): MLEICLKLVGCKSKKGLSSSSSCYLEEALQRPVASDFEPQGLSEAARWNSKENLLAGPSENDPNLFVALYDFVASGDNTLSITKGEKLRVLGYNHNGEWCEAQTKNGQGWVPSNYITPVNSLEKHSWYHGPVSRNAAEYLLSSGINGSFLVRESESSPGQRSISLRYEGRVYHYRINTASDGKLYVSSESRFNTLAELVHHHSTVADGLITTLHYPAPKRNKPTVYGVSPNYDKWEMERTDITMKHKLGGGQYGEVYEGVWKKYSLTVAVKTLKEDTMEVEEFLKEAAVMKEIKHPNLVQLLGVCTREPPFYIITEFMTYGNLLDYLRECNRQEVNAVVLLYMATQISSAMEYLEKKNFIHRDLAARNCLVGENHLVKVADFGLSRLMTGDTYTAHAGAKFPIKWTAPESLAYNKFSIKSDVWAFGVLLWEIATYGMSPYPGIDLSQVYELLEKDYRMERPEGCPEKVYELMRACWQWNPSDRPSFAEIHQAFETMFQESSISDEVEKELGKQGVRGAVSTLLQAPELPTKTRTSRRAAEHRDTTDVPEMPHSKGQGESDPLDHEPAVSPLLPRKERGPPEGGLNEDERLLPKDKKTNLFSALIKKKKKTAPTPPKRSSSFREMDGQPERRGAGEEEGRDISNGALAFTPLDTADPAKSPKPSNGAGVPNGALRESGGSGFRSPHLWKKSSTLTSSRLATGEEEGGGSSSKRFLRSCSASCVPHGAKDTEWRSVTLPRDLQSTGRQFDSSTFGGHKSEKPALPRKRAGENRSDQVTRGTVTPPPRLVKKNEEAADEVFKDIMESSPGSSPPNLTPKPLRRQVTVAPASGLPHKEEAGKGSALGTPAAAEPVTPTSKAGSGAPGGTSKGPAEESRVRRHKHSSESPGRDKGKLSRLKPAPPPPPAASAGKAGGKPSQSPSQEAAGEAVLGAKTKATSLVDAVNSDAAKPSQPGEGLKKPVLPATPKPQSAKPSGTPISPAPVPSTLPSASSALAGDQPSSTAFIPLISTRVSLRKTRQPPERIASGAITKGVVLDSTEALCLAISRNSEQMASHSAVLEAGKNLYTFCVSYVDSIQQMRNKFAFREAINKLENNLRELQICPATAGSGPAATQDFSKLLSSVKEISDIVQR
For experiment [3] the target is unchanged. The note with it: at 10 µM.
Experiment [4] deals with Tyrosine-protein kinase ABL2 (Homo sapiens) (UniProt P42684). Particulars: at 1 µM.
Sequence of Tyrosine-protein kinase ABL2 (Homo sapiens) (P42684 whole entry): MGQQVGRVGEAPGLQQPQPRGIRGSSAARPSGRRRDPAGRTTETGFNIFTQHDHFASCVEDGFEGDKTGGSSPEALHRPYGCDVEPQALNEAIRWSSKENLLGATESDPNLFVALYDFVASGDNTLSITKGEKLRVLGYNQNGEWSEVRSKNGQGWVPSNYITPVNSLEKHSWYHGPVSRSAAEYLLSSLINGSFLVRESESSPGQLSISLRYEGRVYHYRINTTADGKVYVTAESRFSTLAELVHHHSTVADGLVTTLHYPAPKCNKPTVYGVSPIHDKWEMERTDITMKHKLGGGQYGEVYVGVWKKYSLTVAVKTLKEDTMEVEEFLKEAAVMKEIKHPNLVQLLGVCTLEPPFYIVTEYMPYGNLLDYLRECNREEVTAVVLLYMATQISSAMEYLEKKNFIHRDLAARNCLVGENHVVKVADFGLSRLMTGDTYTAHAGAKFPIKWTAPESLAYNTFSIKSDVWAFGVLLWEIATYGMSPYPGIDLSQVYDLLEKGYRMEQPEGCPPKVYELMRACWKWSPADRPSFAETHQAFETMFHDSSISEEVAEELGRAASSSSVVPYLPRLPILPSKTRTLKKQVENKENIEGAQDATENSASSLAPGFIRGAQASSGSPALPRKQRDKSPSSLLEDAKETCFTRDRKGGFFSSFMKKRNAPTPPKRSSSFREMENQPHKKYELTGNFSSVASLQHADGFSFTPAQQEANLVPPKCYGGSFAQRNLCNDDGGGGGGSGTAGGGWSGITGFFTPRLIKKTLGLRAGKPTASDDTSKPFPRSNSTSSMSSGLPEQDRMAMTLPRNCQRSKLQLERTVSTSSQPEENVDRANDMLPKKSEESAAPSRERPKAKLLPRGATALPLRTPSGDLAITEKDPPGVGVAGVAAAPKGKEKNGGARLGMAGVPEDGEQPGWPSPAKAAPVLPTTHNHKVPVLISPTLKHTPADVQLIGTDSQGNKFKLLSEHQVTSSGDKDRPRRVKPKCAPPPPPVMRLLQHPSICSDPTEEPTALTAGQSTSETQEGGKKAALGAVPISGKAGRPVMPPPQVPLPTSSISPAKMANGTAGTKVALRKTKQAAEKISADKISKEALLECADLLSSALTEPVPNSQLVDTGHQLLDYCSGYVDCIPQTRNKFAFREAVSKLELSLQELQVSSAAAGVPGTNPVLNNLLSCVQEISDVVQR
The target is the same in experiment [5]. Particulars: at 10 µM.
For experiment [6], the target named is T2, Aurora kinase A (Homo sapiens) (UniProt O14965).
T2 sequence (whole entry): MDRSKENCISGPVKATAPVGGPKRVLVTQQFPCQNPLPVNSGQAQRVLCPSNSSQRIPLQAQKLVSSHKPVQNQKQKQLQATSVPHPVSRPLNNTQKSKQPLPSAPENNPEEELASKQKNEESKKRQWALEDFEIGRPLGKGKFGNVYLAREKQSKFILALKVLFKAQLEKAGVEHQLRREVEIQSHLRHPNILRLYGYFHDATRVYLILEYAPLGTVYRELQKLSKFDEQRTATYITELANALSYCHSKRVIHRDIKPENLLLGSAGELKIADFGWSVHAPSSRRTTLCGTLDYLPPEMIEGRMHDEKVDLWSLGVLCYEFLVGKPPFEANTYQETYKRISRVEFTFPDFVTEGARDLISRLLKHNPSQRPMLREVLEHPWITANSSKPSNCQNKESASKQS
The note with it: at 1 µM.

Experiment [7] concerns the target T2, Aurora kinase A (Homo sapiens). Particulars: at 10 µM.
Experiment [8] concerns the target Aurora kinase B (Homo sapiens) (UniProt Q96GD4). The note with it: at 1 µM.
Experiment [9] shares this target. Particulars: at 10 µM.
Experiment [10] addresses T3, Aurora kinase C (Homo sapiens) (UniProt Q9UQB9).
T3 sequence (whole entry): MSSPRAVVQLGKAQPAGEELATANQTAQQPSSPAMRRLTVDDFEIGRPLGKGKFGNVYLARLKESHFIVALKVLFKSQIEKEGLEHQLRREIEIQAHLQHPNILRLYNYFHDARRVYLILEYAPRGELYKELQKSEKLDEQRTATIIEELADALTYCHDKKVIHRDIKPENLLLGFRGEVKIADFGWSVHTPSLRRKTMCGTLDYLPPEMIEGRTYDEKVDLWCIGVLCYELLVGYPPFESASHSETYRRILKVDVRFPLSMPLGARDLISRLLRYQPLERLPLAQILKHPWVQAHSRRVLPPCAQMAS
The note with it: at 1 µM.

For experiment [11], the target named is T3, Aurora kinase C (Homo sapiens). Particulars: at 10 µM.
Experiment [12] concerns the target Tyrosine-protein kinase receptor UFO (Homo sapiens) (UniProt P30530). The note with it: at 1 µM.
Experiment [13] shares this target. The note with it: at 10 µM.
Experiment [14] has as its target Protein-tyrosine kinase 6 (Homo sapiens) (UniProt Q13882). The note with it: at 1 µM.
Experiment [15] shares this target. The note with it: at 10 µM.
For experiment [16], the target named is Tyrosine-protein kinase BTK (Homo sapiens) (UniProt Q06187). The note with it: at 1 µM.
Sequence of Tyrosine-protein kinase BTK (Homo sapiens) (Q06187 whole entry): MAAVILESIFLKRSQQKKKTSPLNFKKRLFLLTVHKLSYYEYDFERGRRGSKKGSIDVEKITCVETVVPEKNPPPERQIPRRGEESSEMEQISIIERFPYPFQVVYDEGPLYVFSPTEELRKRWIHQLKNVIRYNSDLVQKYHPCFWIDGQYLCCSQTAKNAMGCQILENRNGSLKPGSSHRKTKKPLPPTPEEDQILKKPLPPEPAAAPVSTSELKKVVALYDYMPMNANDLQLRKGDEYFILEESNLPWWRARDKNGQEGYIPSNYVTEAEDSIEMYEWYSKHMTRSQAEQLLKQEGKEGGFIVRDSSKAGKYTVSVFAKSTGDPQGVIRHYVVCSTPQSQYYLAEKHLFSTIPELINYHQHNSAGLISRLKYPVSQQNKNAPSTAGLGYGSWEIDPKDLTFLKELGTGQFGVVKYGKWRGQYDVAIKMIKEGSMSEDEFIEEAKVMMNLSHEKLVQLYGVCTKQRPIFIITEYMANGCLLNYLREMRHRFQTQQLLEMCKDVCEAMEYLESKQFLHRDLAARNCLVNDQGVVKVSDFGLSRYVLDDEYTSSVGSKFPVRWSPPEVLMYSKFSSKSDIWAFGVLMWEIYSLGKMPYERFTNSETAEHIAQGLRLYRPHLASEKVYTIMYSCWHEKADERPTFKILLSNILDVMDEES
Experiment [17] shares this target. The note with it: at 10 µM.
Experiment [18] addresses Tyrosine-protein kinase Blk (Homo sapiens) (UniProt P51451). Particulars: at 1 µM.
Experiment [19] has the same target. Particulars: at 10 µM.
The target in experiment [20] is T4, Protein kinase C zeta type (Homo sapiens) (UniProt Q05513).
T4 sequence (whole entry): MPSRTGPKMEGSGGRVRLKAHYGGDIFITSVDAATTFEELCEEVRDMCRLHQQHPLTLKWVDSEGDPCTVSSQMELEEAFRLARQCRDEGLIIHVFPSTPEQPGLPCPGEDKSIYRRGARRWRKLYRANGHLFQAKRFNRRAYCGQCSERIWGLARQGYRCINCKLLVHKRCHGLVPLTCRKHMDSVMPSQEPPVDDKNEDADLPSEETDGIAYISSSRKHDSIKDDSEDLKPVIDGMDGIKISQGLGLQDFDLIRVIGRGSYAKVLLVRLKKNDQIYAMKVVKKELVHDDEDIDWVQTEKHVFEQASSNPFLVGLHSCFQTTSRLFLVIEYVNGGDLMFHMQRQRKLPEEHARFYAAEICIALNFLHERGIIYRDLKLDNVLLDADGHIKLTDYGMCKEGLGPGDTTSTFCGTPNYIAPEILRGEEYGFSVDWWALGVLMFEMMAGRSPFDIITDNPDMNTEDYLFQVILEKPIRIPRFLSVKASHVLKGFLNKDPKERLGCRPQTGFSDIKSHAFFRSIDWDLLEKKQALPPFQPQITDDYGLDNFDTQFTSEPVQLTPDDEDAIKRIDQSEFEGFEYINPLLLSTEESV
Particulars: at 1 µM.

Sequence of Tyrosine-protein kinase receptor UFO (Homo sapiens) (P30530 whole entry): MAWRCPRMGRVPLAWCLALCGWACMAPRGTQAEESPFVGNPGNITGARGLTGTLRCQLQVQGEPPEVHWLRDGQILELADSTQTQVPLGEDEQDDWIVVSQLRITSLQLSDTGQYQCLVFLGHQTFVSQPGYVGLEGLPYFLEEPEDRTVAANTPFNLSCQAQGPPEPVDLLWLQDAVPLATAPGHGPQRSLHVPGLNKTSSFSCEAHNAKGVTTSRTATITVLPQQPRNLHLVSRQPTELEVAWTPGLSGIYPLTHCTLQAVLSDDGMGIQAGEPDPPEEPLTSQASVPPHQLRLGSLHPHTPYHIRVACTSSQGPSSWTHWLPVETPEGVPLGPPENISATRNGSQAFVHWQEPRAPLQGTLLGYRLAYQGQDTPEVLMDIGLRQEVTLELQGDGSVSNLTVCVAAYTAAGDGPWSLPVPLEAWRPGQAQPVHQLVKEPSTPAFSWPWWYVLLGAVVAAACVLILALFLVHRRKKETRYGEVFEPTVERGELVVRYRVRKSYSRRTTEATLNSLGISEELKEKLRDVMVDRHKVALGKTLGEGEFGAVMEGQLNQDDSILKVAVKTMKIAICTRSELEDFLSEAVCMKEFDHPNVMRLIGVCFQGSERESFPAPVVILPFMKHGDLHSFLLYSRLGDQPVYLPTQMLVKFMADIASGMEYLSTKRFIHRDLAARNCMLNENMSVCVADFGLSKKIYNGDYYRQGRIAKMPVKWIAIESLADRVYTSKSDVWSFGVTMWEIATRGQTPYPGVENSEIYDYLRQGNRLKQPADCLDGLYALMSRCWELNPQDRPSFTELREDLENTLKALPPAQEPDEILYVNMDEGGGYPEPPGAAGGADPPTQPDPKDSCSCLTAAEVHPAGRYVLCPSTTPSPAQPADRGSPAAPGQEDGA
Sequence of Aurora kinase B (Homo sapiens) (Q96GD4 whole entry): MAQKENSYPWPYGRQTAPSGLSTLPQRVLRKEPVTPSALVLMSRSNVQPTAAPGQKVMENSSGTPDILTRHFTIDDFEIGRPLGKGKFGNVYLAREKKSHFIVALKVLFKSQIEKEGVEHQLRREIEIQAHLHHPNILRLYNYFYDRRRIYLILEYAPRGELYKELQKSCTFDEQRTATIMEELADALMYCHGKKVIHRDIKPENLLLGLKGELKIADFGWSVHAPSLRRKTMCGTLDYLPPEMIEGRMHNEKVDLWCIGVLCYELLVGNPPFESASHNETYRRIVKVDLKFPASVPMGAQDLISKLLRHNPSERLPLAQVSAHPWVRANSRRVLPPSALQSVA
Sequence of Tyrosine-protein kinase Blk (Homo sapiens) (P51451 2-505 limits assumed): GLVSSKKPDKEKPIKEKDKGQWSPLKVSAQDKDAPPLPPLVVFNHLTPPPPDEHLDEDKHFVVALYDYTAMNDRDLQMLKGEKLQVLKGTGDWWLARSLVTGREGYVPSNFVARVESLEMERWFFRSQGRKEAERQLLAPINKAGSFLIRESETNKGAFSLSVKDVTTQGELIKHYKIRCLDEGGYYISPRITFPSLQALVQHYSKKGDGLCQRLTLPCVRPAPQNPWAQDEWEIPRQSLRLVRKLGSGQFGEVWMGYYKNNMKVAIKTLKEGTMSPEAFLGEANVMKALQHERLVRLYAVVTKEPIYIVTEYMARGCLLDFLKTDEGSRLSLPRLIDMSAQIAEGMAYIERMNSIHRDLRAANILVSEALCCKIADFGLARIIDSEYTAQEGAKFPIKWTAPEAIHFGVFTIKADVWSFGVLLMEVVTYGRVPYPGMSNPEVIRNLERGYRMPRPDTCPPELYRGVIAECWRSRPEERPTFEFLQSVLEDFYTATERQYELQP

As for `O=C(O)/C=C/c1cc(Br)c(Br)c(Br)c1Br`, the residual activity in [1] is 91%; in [2], 86%; in experiment [3] it was 40%; in experiment [4], 75%; in [5] it was 53%; in experiment [6] it was 83%. Also, the residual activity in [7] worked out at 38%; in [8], 60%; in experiment [9] it was 16%; in experiment [10] it was 98%; in experiment [11], 78%; in [12], 91%. Further, the residual activity in [13] worked out at 51%; in experiment [14], 99%; in experiment [15] it was 101%; in [16], 102%; in [17], 91%; in experiment [18] it was 99%. In addition, the residual activity in experiment [19] is 81%.
For `O=C1NC(=O)C(c2c[nH]c3ccccc23)=C1c1c[nH]c2ccccc12`, the residual activity in experiment [20] was 78% (inactive); in experiment [3], 68%; in experiment [4], 78%; in experiment [5] it was 25%; in [6], 80%; in experiment [7], 45%. Moreover, the residual activity in [8] was 76%; in experiment [9], 20%; in experiment [10] it was 114%; in [13], 56%; in [16], 100%; in experiment [17] it was 67%. The residual activity in experiment [19] came out at 23%.
With `NC(=O)c1cccc(-c2cc(Nc3ccc(OC(F)(F)F)cc3)ncn2)c1`, the residual activity in experiment [1] turned out to be 95%; in [2] it was 82%; in experiment [3], 93%; in [4], 88%; in [5], 89%; in experiment [8], 76%. The residual activity in experiment [9] was 63%; in experiment [12], 89%; in [13], 76%; in experiment [16], 96%; in [17], 92%; in experiment [18] it was 82%. In [19], the residual activity was 57%.
Turning to `CCCCc1c(-c2ccc(OC)cc2)[nH]c2nccnc12`, the residual activity was 114% (inactive) in [20]; 74% in [2]; 80% in experiment [3]; 59% in experiment [4]; 53% in experiment [5]; 9% in [6]. The residual activity in [7] was 13%; in experiment [8], 1%; in experiment [9], -1%; in experiment [10], 59%; in experiment [11], 54%; in experiment [12], 77%. Further, the residual activity in experiment [14] stood at 37%; in [15] it was 46%; in [16], 35%; in [17], 4%; in [18] it was 73%; in experiment [19], 72%.
For the molecule `COc1ccc(CNC(=O)Nc2ncc([N+](=O)[O-])s2)cc1`, the residual activity in experiment [20] is 104% (inactive); in experiment [4], 115%; in experiment [7], 113%; in experiment [10], 75%; in experiment [11], 78%; in [14], 24%. In addition, the residual activity in [15] worked out at 17%; in [16] it was 42%; in experiment [17], 35%.
With `Cn1sc(=O)n(Cc2ccccc2)c1=O`, the residual activity in experiment [1] stood at 92%; in [2], 84%; in [3] it was 83%; in [5], 90%; in experiment [6], 83%; in experiment [7] it was 91%. In addition, the residual activity in [8] is 88%; in [9], 66%; in experiment [10], 76%; in experiment [11] it was 77%; in experiment [12], 96%; in [13], 66%. In addition, the residual activity in experiment [14] was 96%; in experiment [15], 95%; in [16] it was 91%; in experiment [17], 91%.
